The record followed here is the supplement of paper PMC11628255, “Interference of metal ions on the bioluminescent signal of firefly, Renilla, and NanoLuc luciferases in high-throughput screening assays” (Frontiers in Chemistry, 2024).

Structures are written as SMILES. ± gives the standard deviation of the averaged measurements.

This assay relates to NanoLuc luciferase (NLuc). Put plainly: residual bioluminescent signal relative to negative (DMSO) control; higher = less interference (more residual luciferase signal). The procedure:
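Purified luciferase (FLuc 10 nM + 10 uM D-luciferin; NLuc 10 pM + 10 uM furimazine; RLuc 50 pM + 2 uM coelenterazine) in 384-well plates; metal salt pre-incubated with enzyme 10 min at RT, substrate added and luminescence read after 10 min. Signal normalised to plate DMSO negative control (% N_VALUE = x/mean neg *100); triplicate wells at 0.01, 1 and 5 mM salt.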

The mark [1] stands for this setting: metal salt concentration 0.01 mM, HEPES conditions (100 mM HEPES, 0.1% BSA, pH 7.5).
Where [2] appears, read: metal salt concentration 0.01 mM, screening conditions (PBS, 0.1% BSA, pH 7.4).
Setting [3] is: metal salt concentration 1 mM, HEPES conditions (100 mM HEPES, 0.1% BSA, pH 7.5).
Setting [4] is: metal salt concentration 1 mM, screening conditions (PBS, 0.1% BSA, pH 7.4).
Setting [5] is: metal salt concentration 5 mM, HEPES conditions (100 mM HEPES, 0.1% BSA, pH 7.5).
The mark [6] stands for this setting: metal salt concentration 5 mM, screening conditions (PBS, 0.1% BSA, pH 7.4).

Regarding `[Cl-].[Na+]` [sodium chloride], the residual bioluminescent signal is, setting by setting: under setting [1], 95.5 ± 3.6%; under setting [2], 99.4 ± 2.9%; under setting [3], 99.8 ± 3.9%; under setting [4], 102 ± 4.1%; under setting [5], 98.5 ± 2.6%; under setting [6], 99.4 ± 4.3%.

Turning to `O=C([O-])[O-].[K+].[K+]` [potassium carbonate], the residual bioluminescent signal is, setting by setting: under setting [1], 91.3 ± 2.9%; under setting [2], 100 ± 4%; under setting [3], 92.1 ± 8.9%; under setting [4], 97.6 ± 3%; under setting [5], 95.6 ± 1.7%; under setting [6], 96.6 ± 3.6%.

For the compound `[Cl][Fe]([Cl])[Cl]` [iron(III) chloride], the residual bioluminescent signal by setting is: under setting [1], 90.2 ± 4%; under setting [2], 93 ± 3%; under setting [3], 0.54 ± 0.37%; under setting [4], 53.4 ± 2.6%; under setting [5], 0.188 ± 0.081%; under setting [6], 0.189 ± 0.24%.

For `[Cl][Fe][Cl]` [iron(II) chloride], the residual bioluminescent signal is, setting by setting: under setting [1], 95.6 ± 6%; under setting [2], 99.7 ± 4.5%; under setting [3], 2.39 ± 1.2%; under setting [4], 10.5 ± 2.6%; under setting [5], 0.172 ± 0.13%; under setting [6], 0.779 ± 0.37%.

Regarding `O.O.O.O.O.O.O.O=S(=O)([O-])[O-].[Mg+2]` [magnesium sulfate], the residual bioluminescent signal under setting [1] came out at 91 ± 1.1%; the residual bioluminescent signal under setting [2] worked out at 97.44 ± 0.7%; the residual bioluminescent signal under setting [3] was 99 ± 1.7%; the residual bioluminescent signal under setting [4] worked out at 95.09 ± 0.87%; the residual bioluminescent signal under setting [5] amounted to 107 ± 3.1%; the residual bioluminescent signal under setting [6] is 95.5 ± 2.1%.

Regarding `CC#N.CC#N.CC#N.CC#N.F[B-](F)(F)F.[Cu+]` [tetrakis(acetonitrile)copper(I) tetrafluoroborate], the residual bioluminescent signal amounted to 92.6 ± 2.9% under setting [1]; 90 ± 3% under setting [2]; 0.251 ± 0.095% under setting [3]; 0.838 ± 0.074% under setting [4]; 0.149 ± 0.095% under setting [5]; 0.354 ± 0.31% under setting [6].

Take `O=C([O-])[O-].[Cs+].[Cs+]` [caesium carbonate]: the residual bioluminescent signal was found to be 99.36 ± 0.78% under setting [1]; 98.8 ± 6.6% under setting [2]; 96.5 ± 3.1% under setting [3]; 102 ± 3% under setting [4]; 91.4 ± 3.5% under setting [5]; 92.2 ± 2.9% under setting [6].
